Source: PubChem
Shown are actives, neighbours in structure and some others; about 2.3% of the full set was active somewhere.
M1 ag: human M1 muscarinic receptor agonism | AID 588814 | P11229 | activation, % at 3 µM | CHO-K1 hM1, Fluo-8 calcium fluorescence, agonist mode; 0% DMSO, 100% acetylcholine EC100 | hit rate 0.33% among 360,000;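 active = activation above the run's mean compound activation plus 3 SD, cut at about 16% in these data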;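 note: peak over basal fluorescence ratio within a 140 s kinetic read after compound addition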
Target sequence (P11229 whole entry, looked up): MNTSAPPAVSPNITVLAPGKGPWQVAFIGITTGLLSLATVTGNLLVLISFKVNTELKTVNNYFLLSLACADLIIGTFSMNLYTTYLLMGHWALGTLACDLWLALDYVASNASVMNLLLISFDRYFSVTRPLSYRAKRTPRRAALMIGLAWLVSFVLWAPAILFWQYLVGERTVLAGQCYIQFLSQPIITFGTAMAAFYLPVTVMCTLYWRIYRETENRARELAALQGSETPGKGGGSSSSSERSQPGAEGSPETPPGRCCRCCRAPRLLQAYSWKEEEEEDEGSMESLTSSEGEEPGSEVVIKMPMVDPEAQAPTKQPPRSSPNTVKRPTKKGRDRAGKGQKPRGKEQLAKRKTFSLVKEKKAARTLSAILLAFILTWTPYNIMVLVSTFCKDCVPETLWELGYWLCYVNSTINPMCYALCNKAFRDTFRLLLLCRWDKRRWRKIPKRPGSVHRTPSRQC
M1 PAM: human CHRM1 positive allosteric modulation. CHO-K1 hM1, Fluo-8 calcium fluorescence, ACh EC20; 0% = ACh EC20, 100% = maximal ACh. activation, % at 3 µM. AID 588819. hit rate 0.088% among 360,000. P11229; in the data active = activation above about 19%, passing the limit was not always enough
CHO-K1 Ca antag: M1 antagonist counterscreen hit in parental CHO-K1 cells | ATP-induced calcium, Fluo-8 fluorescence | inhibition, % at 3 µM | hit rate 0.6% among 360,000;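 active = inhibition above a per-plate cutoff, the plate's mean sample inhibition plus 3 SD, cut at about 24% in these data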;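 note: 0% = DMSO plus EC80 ATP and 100% = DMSO alone without ATP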
M1 antag: antagonists of human M1 muscarinic receptor. P11229. CHO-K1 hM1, Fluo-8 calcium fluorescence, ACh EC80 antagonist. inhibition, % at 3 µM. hit rate 1.3% among 360,000. AID 588852;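 active = percent inhibition above its own plate's cutoff, namely the mean of that plate's compound wells plus 3 SD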;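 note: peak over basal fluorescence ratio during 140 s after agonist addition; 0% = ACh EC80 plus DMSO and 100% = DMSO alone without agonist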
M1 PAM parental: M1 PAM counterscreen hit in parental CHO-K1 cells | hit rate 0.02% among 360,000 | activation, % at 3 µM | ATP EC20, Fluo-8 calcium fluorescence; 0% at ATP EC20, 100% at ATP max;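 active = activation above the run cutoff, the mean activation of all test compounds plus 3 SD, cut at about 40% in these data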;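 note: peak over basal fluorescence ratio in a 140 s read after ATP addition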
CHO-K1 Ca ag: M1 agonist counterscreen hit in parental CHO-K1 cells | Fluo-8 calcium fluorescence; scaled to maximal ATP response, vehicle zero | activation, % at 3 µM | hit rate 0.48% among 360,000; in the data active = activation above about 15%;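 note: untransfected CHO-K1 host cells lacking M1 receptor as counterscreen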
Starred values were filed as active, the others as inactive; ! = not active in a repeat.

`OCCN1CCN(c2ncnc3c2ncn3[C@H]2CN(Cc3cccc(C(F)(F)F)c3)C[C@@H](CO)O2)CC1` gave M1 ag -4, M1 PAM 5, CHO-K1 Ca antag -3, M1 antag -14, M1 PAM parental 6 and CHO-K1 Ca ag 0.
For CC1CN(S(=O)(=O)c2cccc(C(=O)N(CCc3ccccc3)Cc3ccccc3)c2)CC(C)O1 (stereo not given) the results were M1 ag -5, M1 PAM 3, CHO-K1 Ca antag -1, M1 antag -3, M1 PAM parental -5 and CHO-K1 Ca ag 0.
COc1ccc(CNC(=O)c2ccc(N(C)S(=O)(=O)c3ccc(C)cc3)cc2)cc1 was read as M1 ag 1, M1 PAM 4, CHO-K1 Ca antag 25*, M1 antag -1, M1 PAM parental -11 and CHO-K1 Ca ag 0.
For O=C(N/N=C/c1ccccc1[N+](=O)[O-])c1ccncc1 the results were M1 ag -2, M1 PAM 26*, CHO-K1 Ca antag -7, M1 antag 0, M1 PAM parental 0 and CHO-K1 Ca ag 0.
Screening S=C1NC2=C(CCCC2=C2SCCS2)C(c2ccccc2)N1 (stereo not given) returned M1 ag -3, M1 PAM -19, CHO-K1 Ca antag 25*, M1 antag 19, M1 PAM parental -10 and CHO-K1 Ca ag 5.
Screening COc1ccc(CCN2CC(C(=O)NCCCc3ccncc3)CCC2=O)cc1 (stereo not given) returned M1 ag 8, M1 PAM 16, CHO-K1 Ca antag 25*, M1 antag -1, M1 PAM parental -7 and CHO-K1 Ca ag 0.
Screening COc1ccc(NC(=O)CSc2ncccc2C(=O)OC(C)C)cc1OC returned M1 ag -1, M1 PAM -7, CHO-K1 Ca antag 27*, M1 antag 15, M1 PAM parental -9 and CHO-K1 Ca ag 9.
Screening Cc1coc2c(C)c3oc(=O)c(CCC(=O)NCCC(=O)O)c(C)c3cc12 returned M1 ag -2, M1 PAM 15, CHO-K1 Ca antag -7, M1 antag -9, M1 PAM parental 17 and CHO-K1 Ca ag 1.
For Cc1cccc(N2CCN(C(=O)CCc3nc4ccccc4c(=O)[nH]3)CC2)c1C the results were M1 ag -4, M1 PAM 9, CHO-K1 Ca antag -23, M1 antag -13, M1 PAM parental 25 and CHO-K1 Ca ag 0.
CC(C)(C)CCN1CCC(CN2CCNC2=S)CC1 was read as M1 ag -10, M1 PAM -1, CHO-K1 Ca antag 1, M1 antag -3, M1 PAM parental 3 and CHO-K1 Ca ag 0.
Screening Cc1cc(C)n2nc(Sc3ncccc3[N+](=O)[O-])nc2n1 returned M1 ag -3, M1 PAM 7, CHO-K1 Ca antag -5, M1 antag -8, M1 PAM parental -5 and CHO-K1 Ca ag 4.
Screening COC(=O)c1ccc2nc(NC(=O)COC(=O)CSc3nc(C)cc(C)n3)sc2c1 returned M1 ag -4, M1 PAM 1, CHO-K1 Ca antag 14, M1 antag 2, M1 PAM parental 8 and CHO-K1 Ca ag 15*.
Screening N#Cc1ccccc1S(=O)(=O)N1CCN(c2nc(-c3cccnc3)nc3ccccc23)CC1 returned M1 ag -2, M1 PAM -19, CHO-K1 Ca antag 11, M1 antag 50*, M1 PAM parental -4 and CHO-K1 Ca ag 7.
`CC1(C(=O)NCc2cccs2)Cc2c(-c3ccccc3)ccnc2O1` (stereo not given) gave M1 ag -4, M1 PAM 3, CHO-K1 Ca antag 3, M1 antag -12, M1 PAM parental 1 and CHO-K1 Ca ag 0.
Screening CCOc1ccccc1NC(=O)CC1(CC(=O)N2CCOCC2)CCCC1 returned M1 ag -1, M1 PAM 9, CHO-K1 Ca antag -7, M1 antag -16, M1 PAM parental -13 and CHO-K1 Ca ag 1.
For O=C(N/N=C/c1cc([N+](=O)[O-])c(N2CCOCC2)cc1N1CCOCC1)c1cccnc1 the results were M1 ag -6, M1 PAM -1, CHO-K1 Ca antag 1, M1 antag 8, M1 PAM parental 17 and CHO-K1 Ca ag 21*.
For CCCCc1cc(O)c(CCCC)c(O)c1 the results were M1 ag 55*, M1 PAM -16, CHO-K1 Ca antag 48*, M1 antag 51*, M1 PAM parental -9 and CHO-K1 Ca ag 47*.
`N#Cc1c(NC(=O)CSc2nc(N)cc(=O)[nH]2)sc2c1CCCCCC2` gave M1 ag 0, M1 PAM -2, CHO-K1 Ca antag 8, M1 antag 7, M1 PAM parental -4 and CHO-K1 Ca ag 4.
For C[C@H]1CN=C(N(C)C)N1CC1CCCC1 the results were M1 ag 12, M1 PAM -4, CHO-K1 Ca antag -10, M1 antag 4, M1 PAM parental 10 and CHO-K1 Ca ag 1.
`O=C(NC(c1ccccc1)c1ccccc1)C1CCCO1` (stereo not given) gave M1 ag -2, M1 PAM 7, CHO-K1 Ca antag 4, M1 antag -4, M1 PAM parental 5 and CHO-K1 Ca ag 21*.
For S=c1[nH]nc(CSCCOc2ccc(Cl)cc2Cl)o1 the results were M1 ag -2, M1 PAM -4, CHO-K1 Ca antag -2, M1 antag 17, M1 PAM parental 4 and CHO-K1 Ca ag 6.
O=[N+]([O-])c1cccc(-c2ccn[nH]2)c1 was read as M1 ag -2, M1 PAM 31*, CHO-K1 Ca antag -6, M1 antag -2, M1 PAM parental 2 and CHO-K1 Ca ag 1.
For Cc1ccc(NC(=O)COC(=O)C2CC3C=CC2C3)cc1S(=O)(=O)N1CCCCC1 (stereo not given) the results were M1 ag -3, M1 PAM -11, CHO-K1 Ca antag 13, M1 antag 17, M1 PAM parental -5 and CHO-K1 Ca ag 12.
`CSc1nc(NNC=O)cc(Oc2ccc(NC(C)=O)cc2)n1` gave M1 ag 4, M1 PAM -2, CHO-K1 Ca antag -3, M1 antag 2, M1 PAM parental 9 and CHO-K1 Ca ag 10.
Screening CN1/C(=C/C=C(C#N)C#N)C(C)(C)c2ccccc21 returned M1 ag 0, M1 PAM 9, CHO-K1 Ca antag -17, M1 antag -10, M1 PAM parental 17 and CHO-K1 Ca ag 1.
For Cc1ccc(Cl)cc1NC(=O)c1ccc(CSc2nnnn2C)cc1 the results were M1 ag -4, M1 PAM -1, CHO-K1 Ca antag 26*, M1 antag 11, M1 PAM parental -5 and CHO-K1 Ca ag 1.
